# Rab9 promoter act: qHTS Assay for Rab9 Promoter Activators | Huh7 Rab9 promoter-luciferase reporter, luminescence, 24 h | Potency, µM (series often up to 9.22 µM), for inactives: at the highest dose activation, negative = inhibition, hits mostly activators | hit rate 2.8% among 320,000 | AID 485297, 2010; further: % of control where 0% means no effect; nearly all actives have a fitted effect of over 60% in size
#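 Stable Rab9-luc Huh7, 1500 cells/well, 2 h settle; cmpd in DMSO, 24 h, 37 °C/5% CO2; luciferase reagent 10 min RT; luminescence.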
# FLuc counter: qHTS profiling assay for firefly luciferase inhibitor/activator using purifed enzyme and Km concentrations of substrates (counterscreen for miR-21 project); purified FLuc, Km substrates, luminescence inhibition; hit rate 6.9% among 360,000; Luciferin 4-monooxygenase (Photinus pyralis), P08659; Potency, µM (top dose mostly 57.5 µM), for inactives: at the top dose activity change, negative = inhibition, usual class: inhibitors;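 further: plate controls were vehicle for no effect and reference inhibitor for full effect; nearly all actives have a fitted effect of over 55% in size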
# Target sequence (P08659 whole entry, looked up): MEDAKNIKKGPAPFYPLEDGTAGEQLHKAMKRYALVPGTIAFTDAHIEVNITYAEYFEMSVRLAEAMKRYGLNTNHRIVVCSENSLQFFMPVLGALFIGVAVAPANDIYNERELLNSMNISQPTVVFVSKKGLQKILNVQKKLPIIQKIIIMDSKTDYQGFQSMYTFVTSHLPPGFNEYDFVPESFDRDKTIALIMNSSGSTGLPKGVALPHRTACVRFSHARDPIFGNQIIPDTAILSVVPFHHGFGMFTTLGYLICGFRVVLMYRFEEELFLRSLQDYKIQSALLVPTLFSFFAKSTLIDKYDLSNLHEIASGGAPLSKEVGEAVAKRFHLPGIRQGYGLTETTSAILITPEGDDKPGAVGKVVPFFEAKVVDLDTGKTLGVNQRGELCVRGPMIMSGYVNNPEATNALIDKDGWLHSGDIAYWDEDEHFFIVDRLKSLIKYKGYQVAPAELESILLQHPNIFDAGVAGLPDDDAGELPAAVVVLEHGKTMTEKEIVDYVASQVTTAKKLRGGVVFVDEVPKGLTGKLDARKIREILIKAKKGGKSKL
#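 Purified P. pyralis luciferase, 10 nM final, with Km-level 10 uM D-luciferin and 10 uM ATP in 50 mM Tris acetate pH 7.5, 10 mM Mg acetate, 0.01% Tween-20, 0.05% BSA; 6-point qHTS titration about 60 µM downward; luminescence read.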
# SMN2 splice up: qHTS Assay for Enhancers of SMN2 Splice Variant Expression. HEK293 SMN2-luciferase splicing reporter, luminescence, 30-36 h. AID 1458, 2008. hit rate 2.8% among 210,000. Potency, µM (top dose mostly 46.1 µM), inactives show at the highest dose activity change, positive = activation, actives largely listed as activators; further: % of control where 0% means no effect; nearly all actives have a fitted effect of over 55% in size
#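 HEK293 cells carry an SMN2 minigene-luciferase reporter in which exon 7 inclusion puts luciferase in frame. Cells were seeded at 2000 cells/well, attached for 10-12 hours, then exposed to compounds for 30-36 hours at 37C before ONE-Glo luminescence.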
# ELG1 genotox: qHTS screen for small molecules that induce genotoxicity in human embryonic kidney (HEK293T) cells expressing luciferase-tagged ELG1; AID 504466, 2011; Potency, µM (top dose mostly 46 µM), for inactives: at the top dose activity change, positive = activation, most hits filed as activators; hit rate 1.3% among 330,000; HEK293T ELG1-luciferase reporter, luminescence, 16 h; further: % of control where 0% means no effect; nearly all actives have a fitted effect of over 60% in size
#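 Quantitative HTS format in 1536-well plates. HEK293T ELG1-luciferase reporter cells receive test compound and are incubated 16 hr at 37 °C, 5% CO2; ONE-Glo added, 30 min room temperature, then luminescence read.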
# NPC1 prom act: qHTS Assay for NPC1 Promoter Activators. Huh7 NPC1 promoter luciferase reporter, 24 h. Potency, µM (doses to about 9.22 µM), for inactives: top-dose activation, actives largely listed as activators. hit rate 2.4% among 320,000. AID 485313, 2010; further: % of control where 0% means no effect; nearly all actives have a fitted effect of over 60% in size
#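 Cells: Huh7 expressing luciferase under the NPC1 promoter, 1500/well. Seeded 2 h, compound added, incubated 24 h at 37 °C. Luciferase reagent, 10 min ambient, then luminescence.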
# KinaseGlo FLuc: Counterscreen for Luciferase (Kinase-Glo TM) Inhibition; Potency, µM (doses to about 38.3 µM), inactives show at the top dose activity change, negative = inhibition, hits mostly inhibitors; hit rate 0.28% among 200,000; Kinase-Glo luciferase, ATP luminescence, 8 min; AID 1379, 2008; further: on the % scale 0 is the no-effect control and ±100 the full control effect; nearly all actives have a fitted effect of over 60% in size
#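 Compounds were added to a substrate mix at pH 7.2 (50 mM imidazole, 10 uM ATP, within the enzyme's linear range), followed by Kinase-Glo detection reagent; luminescence was measured after 8 minutes at ambient temperature.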
# Active calls of the source: *; ? = inconclusive; · = no result given; [ ] = another dose, or the depositor's remark. Rows were chosen to be rich in hits. Some 7.5% of all compounds tested hit in one or more screens of this group. The call rests on the fitted dose curve; in most records, active means well fitted curve in the direction sought with a large enough effect; inconclusive means small, poorly fitted or top-dose-only effect, or another doubt; inactive means no such curve, though single readings can be large; an effect the other way counts as inactive or inconclusive. Potency means the concentration at half of the fitted maximal effect.
SMILES,Rab9 promoter act,FLuc counter,SMN2 splice up,ELG1 genotox,NPC1 prom act,KinaseGlo FLuc
O=[N+]([O-])c1ccc(O)c(-c2cc(C(F)(F)F)nc(-c3ccccc3)n2)c1,-53.0%,-0.6%,·,-18.6%,-46.3%,·
COc1ccc(CNC(=O)CC23CC4CC(CC(C4)C2)C3)cc1OC,-2.3%,15.1µM*,·,-0.2%,-1.2%,·
COc1ccc(N/C=C/C(=O)c2ccc(Cl)cc2)cc1,0.708µM*,0.601µM*,4.47µM*,3.66µM*,0.794µM*,-5.5%
CCOc1ccc(C(=O)Nc2ccccc2C(=O)O)cc1,1µM*,0.953µM*,8.91µM*,?,0.631µM*,-12.9%
Cc1oc(-c2cc(F)cc(F)c2)nc1CN1CCSCC1,-4.8%,-17.5%,-6.5%,1.3%,0.3%,-4.5%
NC(=O)[C@H]1CC2(CC(c3cccc(NC(=O)COc4ccc(Cl)cc4)c3)=NO2)CN1C(=O)c1ccc(Cl)cc1 (some centres undefined),-5.0%,7.57µM*,·,-17.5%,-0.2%,·
CCCN1C(=O)/C(=C/c2ccc(C)s2)NC1=S,-6.6%,26.9µM*,-4.2%,-5.8%,-2.3%,-0.2%
Clc1ccc(CCNc2nc3ccccc3s2)cc1,3.1%,?,-2.1%,3.0%,-0.6%,-1.9%
COc1ccc(N2CCN(C(=O)c3ccccc3N(C)S(=O)(=O)c3ccc(C)cc3)CC2)cc1,-1.3%,0.3%,·,-8.0%,1.5%,·
Cc1ccc(C)c(Cn2cnc3c(cnn3-c3ccc(F)cc3)c2=O)c1,·,-0.4%,3.6%,·,·,·
O=C(CSCc1ccccc1F)NCc1ccccc1,?,23.9µM*,?,?,?,2.8%
Cc1cc(C(=O)O)ccc1-c1ccc(CO)o1,9.7%,26.9µM*,1.0%,15.4%,3.1%,3.2%
O=C(Nc1cccnc1)c1cc(-c2ccccc2O)on1,-4.0%,1.35µM*,·,-1.9%,-0.5%,·
CC1CCc2onc(C(=O)N3CCN(c4ccc(F)cc4)CC3)c2C1 (centres undefined),·,-9.8%,·,·,·,·
O=C(CCCOc1ccc(Cl)cc1Cl)Nc1ccncc1,-0.4%,23.9µM*,-21.5%,-0.1%,-3.1%,-3.2%
O=C(Nc1ccccc1O)c1ccc(NS(=O)(=O)c2cccc3cccnc23)cc1,?,?,·,16.4µM*,2.6%,·
O=C(O)C(Cc1c[nH]c2ccccc12)N1C(=O)C2C3c4ccccc4C(c4ccccc43)[C@@H]2C1=O (some centres undefined),-2.7%,1.5%,·,-4.3%,1.0%,·
O=C(Nc1nc2ccccc2[nH]1)c1cccc(Cl)c1,0.708µM*,2.13µM*,·,16.4µM*,1µM*,·
Cc1ccc(/C=C/C(=O)Nn2cnnc2)cc1,-8.7%,5.36µM*,-6.3%,8.8%,-4.6%,-7.8%
O=C(CNC(=S)NC(=O)c1ccco1)c1ccccc1,23.0%,12µM*,1.7%,16.3%,?,-6.8%
C/C(Cn1cnc([N+](=O)[O-])n1)=N/NC(=O)COc1c(Cl)cc(Cl)cc1Cl,-7.3%,4.1%,-6.6%,1.0%,-2.6%,-1.0%
Cc1oc(-c2ccccc2Cl)nc1CS(=O)CC(=O)NCc1ccc2c(c1)OCO2 (centres undefined),-5.8%,2.4%,·,3.8%,-2.7%,·
C=CCn1c(COc2cc(C)ccc2C(C)C)nnc1SCC(=O)c1c(N)n(C)c(=O)n(C)c1=O,-3.5%,4.78µM*,-29.2%,-4.2%,1.1%,0.8%
Cc1ccc(-n2c(C)cc(/C=C3\SC(=O)NC3=O)c2C)cc1,0.708µM*,2.69µM*,·,?,2.51µM*,·
O=C(COC(=O)c1c2c(nc3ccccc13)/C(=C/c1ccco1)CC2)NC1CCCC1,27.1%,5.36µM*,27.7%,-2.2%,18.8%,-6.1%
SMILES,Rab9 promoter act,FLuc counter,SMN2 splice up,ELG1 genotox,NPC1 prom act,KinaseGlo FLuc
Cc1cnc(C(=O)OCC(=O)Nc2ccc(OCc3ccccc3)cc2)cn1,2.51µM*,?,·,?,2.82µM*,·
CCS(=O)(=O)N1CCN(c2ccccc2F)CC1,-7.9%,-1.8%,0.1%,2.8%,-3.3%,1.6%
Cc1cccc(C)c1NC(=O)CNC(=O)c1ccccc1,2.2%,2.3%,·,-3.9%,-5.1%,·
CCOC(=O)C1(Cc2cccc(OC)c2)CCN(C2CCOCC2)CC1,?,3.01µM*,·,?,?,-4.4%
CC1CN(C(=O)N2CCC(C(=O)NCc3ccccc3F)CC2)c2cc(Cl)ccc2O1 (centres undefined),·,-17.0%,·,·,·,·
O=Cc1ccccc1OCCCOc1cccc2cccnc12,23.4%,13.5µM*,·,5.8%,21.7%,·
COc1cc(/C=N/NC(=O)C2=NNC(=O)C2C)ccc1O (centres undefined),1.3%,?,·,-1.1%,3.0%,·
COC(=O)CCC(C)C1CCC2C3C(O)C[C@@H]4CC(O)CC[C@@]4(C)C3CC(O)[C@]12C (some centres undefined),·,·,-17.2%,·,·,1.6%
CN(C(=O)CSc1cc(Cl)ccc1Cl)C1CCS(=O)(=O)C1 (centres undefined),·,·,·,-0.1%,·,·
Cc1noc(C)c1COc1ccccc1C(=O)NCCOc1ccccc1,-2.9%,3.7%,·,-0.4%,0.5%,·
O=C(Nc1ccc(N2CCN(C(=O)c3ccccc3F)CC2)cc1)c1ncn[nH]1,1.2%,9.9%,-6.6%,-5.8%,0.3%,-1.3%
COc1ccc(-c2cc(=O)c3cc(OC)ccc3[nH]2)cc1,1.41µM*,3.38µM*,2.51µM*,9.2µM*,3.55µM*,?
CC(C)(C)C(=O)OCc1nc(-c2ccc3c(c2)OCCO3)cs1,3.16µM*,0.536µM*,·,?,2.82µM*,·
O=[N+]([O-])c1ccccc1OCCOc1ccccc1[N+](=O)[O-],2µM*,-8.1%,·,10.7%,3.55µM*,·
COc1ccc(-c2cc(C(=O)NCCc3ccc(OC)c(OC)c3)c3ccccc3n2)cc1,·,6.75µM*,3.0%,·,·,·
Cc1cccc(OCCCOc2cccc3cccnc23)c1C,4.6%,?,-20.6%,-0.6%,-3.4%,0.3%
O=C(Nc1cccc([N+](=O)[O-])c1)c1ccc2c(c1)OCCO2,?,7.57µM*,17.8µM*,?,3.55µM*,-4.5%
CCSc1nnc(NC(=O)CC)s1,-5.2%,0.2%,-4.8%,-3.2%,0.2%,-0.4%
O=C(/C=C/c1ccc2c(c1)OCO2)N1CCCCC1,1.58µM*,12µM*,·,?,3.55µM*,·
COCC(C)n1c(C)cc(C(=O)CSc2nnc(N)s2)c1C (centres undefined),3.98µM*,8.49µM*,?,8.2µM*,?,-3.7%
O=C(O)Cc1ccc2sc(-c3ccccc3)nc2c1,20.8%,19µM*,21.2%,8.0%,13.7%,?
Cc1ccc(-n2nc(C(=O)N3CCCCC3)c(=O)n(C)c2=O)cc1,·,1.0%,·,·,·,·
COc1ccc(S(=O)(=O)N2CCCCC2)cc1NC(=O)c1ccc(OC)c(OC)c1,-6.9%,-2.3%,·,-0.1%,-2.6%,·
Cc1cc(C)c(C(=O)CSc2n[nH]c(=O)n2C2CC2)cc1C,-1.2%,3.6%,-28.9%,-4.0%,-0.1%,-4.3%

# Compound activity (PubChem BioAssay)
